Data: PubChem BioAssay
Activity calls are given as the source filed them. Unless noted, the rule behind the calls is not given here.

Experiments:
[1] = test system: Wnt5a (protein binding on small-molecule microarray); assay: small molecules binding Wnt5a protein – biophysical, small-molecule microarray, 635/667 nm fluorescence, primary screen (AID 1142); details: 635 nm fluorescence, higher = more signal;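 note: fluorescence read at 667 nm with signal to noise per printed feature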
[2] = ATP-based viability of Huh7 replicon cells – cell-based, CellTiter-Glo luminescence, basal, 48 h, cytotoxicity control for HCV replication inhibitor project, primary screen (AID 1143); details: higher = more signal, called active from +8 up or from −8 down;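 note: Huh7 hepatoma cells carrying a hepatitis C replication reporter with no stimulus; test concentration not given here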
[3] = Pseudomonas biofilm growth suppression – PAO1 strain, BacTiter-Glo luminescence, LB-PBS, primary screen (AID 1144); details: P. aeruginosa PAO1 biofilm, 12 h, higher = more signal
[4] = basal CRE-LacZ reporter activity in PC12 – cell-based, unstimulated, primary screen (AID 1145); details: no forskolin, luminescence, 4.5 h, higher = more signal, called active from +8 up or from −8 down
[5] = forskolin-driven CRE-LacZ activity in PC12 – cell-based, CRE-LacZ reporter, forskolin-stimulated, primary screen (AID 1146); details: luminescence, 4.5 h, higher = more signal, called active from +8 up or from −8 down;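 note: PC12 cells with 6xCRE LacZ reporter stimulated by forskolin 10 µM; beta-galactosidase reporter signal reflecting CREB driven transcription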
[6] = target: Streptavidin (Streptomyces avidinii) (UniProt P22629); assay: compounds binding control protein streptavidin – biophysical, small-molecule microarray, 635/667 nm fluorescence, artefact control for SMM compound annotation, primary screen (AID 1147); details: higher = more signal;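 note: signal reflects streptavidin binding to arrayed compounds as a control protein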
[7] = probe aInhba binding on compound microarray – biochemical, small-molecule microarray, 635/667 nm fluorescence, primary screen (AID 1148); details: higher = more signal;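 note: score merges 667nm spot fluorescence with signal-to-noise for antibody binding to printed compounds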
[8] = target: Torsin-1A (Homo sapiens) (UniProt O14656); assay: TOR1A wild-type binding on microarray – cell lysate, small-molecule microarray, lysate, 635/667 nm, primary screen (AID 1149); details: COS7 hTOR1A-WT lysate, 635 nm fluorescence, higher = more signal
[9] = target: Torsin-1A (Homo sapiens) (UniProt O14656); assay: torsin A mutant lysate binding on microarrays – cell lysate, small-molecule microarray, COS7 lysate, 635/667 nm fluorescence, primary screen (AID 1150); details: COS7 hTOR1A mutant lysate, 635 nm fluorescence, higher = more signal;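 note: score pools 667 nm emission and signal to noise measuring lysate protein binding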
[10] = test system: Sonic hedgehog protein (Shh); assay: Sonic hedgehog microarray binding compounds – biochemical, small-molecule microarray, 635/667 nm fluorescence, primary screen (AID 1151); details: 635 nm fluorescence, higher = more signal;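 note: Shh protein binding to compounds spotted on small-molecule microarray slides; score combines spot fluorescence intensity with signal-to-noise across triplicate slides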
[11] = optical density shifts of acrAB sulA E. coli – strain DRC41, OD650, 48 h, E. coli filamentation inducer project, primary screen (AID 1152); details: higher = more signal, called active from +8 up or from −8 down;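 note: E. coli MC1000 strain DRC41 lacking acrAB efflux pump and sulA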
[12] = probe aLefty1 binding on compound microarray – biochemical, small-molecule microarray, 635/667 nm fluorescence, primary screen (AID 1153); details: higher = more signal;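 note: score merges spot fluorescence with signal-to-noise ratio from the scanned slide images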
[13] = plasmodial surface anion channel blockers, osmotic lysis – cell-based, P. falciparum Indochina, OD700, 1 h, primary screen (AID 1154); details: P. falciparum Indochina infected RBC osmotic lysis, higher = more signal, called active from +8 up or from −8 down
[14] = plasmodial surface anion channel blockers, osmotic lysis – cell-based, P. falciparum Indochina, OD700, 2 h, primary screen (AID 1155);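 note: lysis reports solute entry through the parasite surface anion channel PSAC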; details: P. falciparum Indochina infected erythrocytes, higher = more signal, called active from +8 up or from −8 down
[15] = changes in parasitized red cell lysis, either direction – P. falciparum Indochina, OD700, 3 h, PSAC antagonist project, primary screen (AID 1156); details: P. falciparum-infected erythrocytes, osmotic lysis, higher = more signal, called active from +8 up or from −8 down
[16] = plasmodial surface anion channel blockers, osmotic lysis – cell-based, P. falciparum Indochina, OD700, 18 h, primary screen (AID 1157); details: P. falciparum Indochina infected erythrocytes, osmotic lysis OD700, 18 h; higher = more signal, called active from +8 up or from −8 down
[17] = S6 kinase pathway phospho-S6 level changes – cell-based, A549, cytoblot, luminescence, serum-stimulated, primary screen (AID 1158); details: 5 h, higher = more signal;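 note: serum-stimulated A549 lung adenocarcinoma cells; signal is phosphorylated S6 detected by cytoblot immunostaining with HRP secondary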
[18] = target: NADPH oxidase 2 (Homo sapiens) (UniProt P04839); assay: compounds shifting NOX2 Amplex Red fluorescence – cell-based, HEK293-NOX2, PMA-stimulated, NOX inhibitor project, primary screen (AID 1159); details: 45 min, higher = more signal, called active from +8 up or from −8 down; note: test concentration not given here
[19] = target: NADPH oxidase 4 (Homo sapiens) (UniProt Q9NPH5); assay: compounds shifting NOX4 Amplex Red fluorescence – cell-based, HEK293-NOX4, tetracycline-induced, NOX inhibitor project, primary screen (AID 1160); details: HEK293-NOX4, Amplex Red H2O2 fluorescence, 45 min; higher = more signal, called active from +8 up or from −8 down
[20] = target: NADPH oxidase 5 (Homo sapiens) (UniProt Q96PH1); assay: compounds shifting NOX5 Amplex Red fluorescence – cell-based, HEK293-NOX5, NOX inhibitor project, primary screen (AID 1161); details: HEK293-NOX5, ionomycin, 45 min, higher = more signal
NADPH oxidase 5 (Homo sapiens), sequence (Q96PH1 whole entry, looked up): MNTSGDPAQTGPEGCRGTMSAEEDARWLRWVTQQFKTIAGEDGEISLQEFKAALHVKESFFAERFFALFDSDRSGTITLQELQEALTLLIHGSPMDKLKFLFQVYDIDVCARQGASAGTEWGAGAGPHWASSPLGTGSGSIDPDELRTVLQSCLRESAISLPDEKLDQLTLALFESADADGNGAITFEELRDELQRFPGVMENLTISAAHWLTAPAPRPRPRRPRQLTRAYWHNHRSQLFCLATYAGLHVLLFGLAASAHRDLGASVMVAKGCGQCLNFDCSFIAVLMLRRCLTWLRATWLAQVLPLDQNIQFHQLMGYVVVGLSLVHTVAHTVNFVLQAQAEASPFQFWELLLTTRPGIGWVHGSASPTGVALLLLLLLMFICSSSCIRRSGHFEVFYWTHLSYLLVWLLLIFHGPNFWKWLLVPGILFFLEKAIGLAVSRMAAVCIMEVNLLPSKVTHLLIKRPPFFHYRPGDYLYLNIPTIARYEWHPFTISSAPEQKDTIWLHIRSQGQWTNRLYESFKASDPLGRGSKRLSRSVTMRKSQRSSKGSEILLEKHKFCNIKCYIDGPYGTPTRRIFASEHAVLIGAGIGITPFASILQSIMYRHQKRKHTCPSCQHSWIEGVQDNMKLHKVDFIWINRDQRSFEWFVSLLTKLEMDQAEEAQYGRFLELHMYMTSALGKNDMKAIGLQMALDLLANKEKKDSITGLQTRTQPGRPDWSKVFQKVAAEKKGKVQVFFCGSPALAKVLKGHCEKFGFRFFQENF

Streptavidin (Streptomyces avidinii), sequence (P22629 whole entry, looked up): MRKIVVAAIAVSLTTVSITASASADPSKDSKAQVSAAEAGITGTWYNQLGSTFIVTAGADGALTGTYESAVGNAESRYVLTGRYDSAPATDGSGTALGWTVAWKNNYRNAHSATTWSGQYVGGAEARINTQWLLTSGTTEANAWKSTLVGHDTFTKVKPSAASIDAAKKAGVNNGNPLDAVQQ
Torsin-1A (Homo sapiens), sequence (O14656 whole entry, looked up): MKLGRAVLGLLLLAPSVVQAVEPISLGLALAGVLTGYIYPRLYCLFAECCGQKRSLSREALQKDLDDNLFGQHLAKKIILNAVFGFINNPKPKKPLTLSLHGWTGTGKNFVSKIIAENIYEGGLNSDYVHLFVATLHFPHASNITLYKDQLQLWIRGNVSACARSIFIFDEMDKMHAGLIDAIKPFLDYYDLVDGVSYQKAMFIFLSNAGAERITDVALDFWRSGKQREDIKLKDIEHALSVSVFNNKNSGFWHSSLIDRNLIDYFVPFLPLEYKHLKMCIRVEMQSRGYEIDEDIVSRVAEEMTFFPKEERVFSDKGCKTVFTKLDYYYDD
NADPH oxidase 4 (Homo sapiens), sequence (Q9NPH5 whole entry, looked up): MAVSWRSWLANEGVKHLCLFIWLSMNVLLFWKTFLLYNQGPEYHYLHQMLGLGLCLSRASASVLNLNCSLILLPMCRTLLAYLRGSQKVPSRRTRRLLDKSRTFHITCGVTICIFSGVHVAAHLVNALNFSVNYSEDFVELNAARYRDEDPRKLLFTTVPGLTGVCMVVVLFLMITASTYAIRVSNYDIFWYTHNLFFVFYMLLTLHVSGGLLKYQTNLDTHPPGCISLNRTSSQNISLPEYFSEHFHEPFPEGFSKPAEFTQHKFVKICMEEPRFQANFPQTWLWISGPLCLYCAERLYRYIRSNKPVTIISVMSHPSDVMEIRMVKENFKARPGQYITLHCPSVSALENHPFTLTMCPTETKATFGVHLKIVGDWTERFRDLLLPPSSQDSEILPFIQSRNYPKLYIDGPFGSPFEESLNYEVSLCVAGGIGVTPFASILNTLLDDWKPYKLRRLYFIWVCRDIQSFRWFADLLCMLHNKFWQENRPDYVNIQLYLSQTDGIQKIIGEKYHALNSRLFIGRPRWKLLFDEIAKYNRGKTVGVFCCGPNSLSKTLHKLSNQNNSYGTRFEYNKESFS
NADPH oxidase 2 (Homo sapiens), sequence (P04839 whole entry, looked up): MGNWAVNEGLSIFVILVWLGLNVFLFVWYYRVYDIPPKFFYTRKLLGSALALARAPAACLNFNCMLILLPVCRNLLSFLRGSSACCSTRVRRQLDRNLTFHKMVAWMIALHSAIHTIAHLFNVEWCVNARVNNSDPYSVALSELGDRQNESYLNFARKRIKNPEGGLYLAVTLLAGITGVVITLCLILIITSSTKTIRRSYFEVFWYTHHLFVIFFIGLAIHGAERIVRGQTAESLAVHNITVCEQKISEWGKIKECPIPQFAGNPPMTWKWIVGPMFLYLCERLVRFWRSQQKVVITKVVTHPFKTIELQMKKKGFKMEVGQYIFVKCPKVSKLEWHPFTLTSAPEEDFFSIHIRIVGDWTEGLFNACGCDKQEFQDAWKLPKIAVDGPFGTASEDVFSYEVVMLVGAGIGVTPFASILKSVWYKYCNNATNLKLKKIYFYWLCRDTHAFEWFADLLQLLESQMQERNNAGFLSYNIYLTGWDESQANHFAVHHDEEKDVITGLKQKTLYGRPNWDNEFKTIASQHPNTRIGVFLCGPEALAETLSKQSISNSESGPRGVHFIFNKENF

| Compound | composite z-score [1] | z-score [2] | z-score [3] | z-score [4] | z-score [5] | composite z-score [6] | composite z-score [7] | composite z-score [8] | composite z-score [9] | composite z-score [10] | z-score [11] | composite z-score [12] | z-score [13] | z-score [14] | z-score [15] | z-score [16] | z-score [17] | z-score [18] | z-score [19] | z-score [20] |
| --- | --- | --- | --- | --- | --- | --- | --- | --- | --- | --- | --- | --- | --- | --- | --- | --- | --- | --- | --- | --- |
| CC1CC/C=C\[C@H]2OC34C=CCN(c5ccc6ccccc6c5)C(=O)[C@H]3N(C(CO)C(C)C)C(=O)[C@@H]4C2C(=O)O1 (stereo not given in full) | -0.257 | -0.0047 (inactive) | 1.27 (inactive) | -0.0939 (inactive) | -0.714 (inactive) | -0.217 | 0.0028 | -1.06 | -0.477 | 0.485 | -0.488 (inactive) | 0.245 | 4.35 (inactive) | 1.06 (inactive) | 1.01 (inactive) | 0.674 (inactive) | -0.526 | 1.49 (inactive) | -0.0631 (inactive) | 1.68 |
| CCOC(=O)C1=CC[C@@H](c2ccccc2)N(S(=O)(=O)c2ccc(C)cc2)C1 | 0.0639 | -2.28 (inactive) | 0.84 (inactive) | 0.229 (inactive) | 0.368 (inactive) | 0.342 | 0.0633 | 0.303 | 0.17 | -0.474 | -1.46 (inactive) | 0.638 | 2.45 (inactive) | 0.596 (inactive) | 0.517 (inactive) | 0.509 (inactive) | -0.506 | -0.0336 (inactive) | -1.44 (inactive) | -1.63 |
| CC(=O)N1Cc2ccccc2C[C@]2(N=C(c3ccc(OCCCO)cc3)O[C@@H]2c2ccccc2)C1=O | 0.865 | -3.38 (inactive) | -0.497 (inactive) | 1.13 (inactive) | 2.08 (inactive) | 0.253 | 0.12 | 0.611 | 0.297 | 1.18 | 1.23 (inactive) | -0.0536 | 26 (active) | 16.1 (active) | 1.17 (inactive) | 3.32 (inactive) | 0.463 | -1.31 (inactive) | 0.13 (inactive) | -1.9 |
| CCOC(=O)[C@@H]1[C@@H]2C(=O)N(CC)C(=O)[C@@H]2C[C@@H]1Sc1ccccc1 | 0.202 | 0.371 (inactive) | -0.868 (inactive) | 0.136 (inactive) | 1.04 (inactive) | 0.603 | 0.0357 | 0.592 | 0.975 | 0.209 | -0.785 (inactive) | -0.247 | 1.44 (inactive) | 1.16 (inactive) | -0.245 (inactive) | 0.905 (inactive) | -0.502 | -2.32 (inactive) | -4.05 (inactive) | -0.796 |
| CCOC(=O)C1=C[C@@H](c2ccccc2)N(S(=O)(=O)c2ccc(C)cc2)[C@H]1c1cccc(Cl)c1 | 0.55 | -3.89 (inactive) | 1.51 (inactive) | 0.182 (inactive) | -0.451 (inactive) | 1.34 | 0.351 | 0.631 | 0.569 | 0.319 | -1.29 (inactive) | 0.409 | 1.57 (inactive) | 1.24 (inactive) | -0.276 (inactive) | 0.805 (inactive) | -0.645 | 0.14 (inactive) | -0.143 (inactive) | 0.0576 |
| COc1ccc(C(O)C2C=CC3C(=O)N(c4ccccc4)C(=O)C3N2Nc2ccc(C#N)cc2)c2ccccc12 (stereo not given) | 0.0756 | -0.127 (inactive) | -0.856 (inactive) | -0.143 (inactive) | 0.976 (inactive) | 2.49 | 0.442 | 0.109 | 0.917 | -0.149 | -1.2 (inactive) | 0.481 | 9.06 (active) | 2.06 (inactive) | 0.361 (inactive) | 1.44 (inactive) | -1.03 | -1.44 (inactive) | -3.09 (inactive) | -2.29 |
| CC(C)N1CC=CC23O[C@@H]4C=CCCOC(=O)C4[C@H]2C(=O)N(CCO)[C@@H]3C1=O (stereo not given in full) | -0.496 | -0.102 (inactive) | -2.21 (inactive) | -1.99 (inactive) | -0.665 (inactive) | -0.516 | -0.213 | 0.862 | 0.875 | -0.0837 | 2.1 (inactive) | -0.357 | 0.326 (inactive) | 0.568 (inactive) | 1.03 (inactive) | 0.406 (inactive) | 0.468 | 1.37 (inactive) | 0.509 (inactive) | 1.54 |
| C=CC1c2cc(O)c(OC)cc2CCN1Cc1sc2ccccc2c1Cl (stereo not given) | 0.252 | -3.81 (inactive) | 1.39 (inactive) | -0.114 (inactive) | 1.7 (inactive) | 1.57 | -0.295 | -0.425 | 0.257 | -0.0808 | -1.38 (inactive) | 0.268 | 17.9 (active) | 5.17 (inactive) | -0.604 (inactive) | 1.41 (inactive) | -0.248 | -4.21 (inactive) | -2.48 (inactive) | -2.08 |
| COc1ccc(C#Cc2ccc3c(c2)[C@]2(C(=O)N3)[C@H](C(=O)N3CCc4cc(OC)c(OC)cc4C3)[C@H]3C(=O)O[C@H](c4ccccc4)[C@H](c4ccccc4)N3[C@@H]2c2ccc(O)cc2)cc1 | 0.219 | -0.59 (inactive) | -1.01 (inactive) | -0.141 (inactive) | -1.02 (inactive) | 1.04 | -0.121 | 1.03 | 0.199 | 0.466 | -0.658 (inactive) | 0.0839 | 0.488 (inactive) | 0.216 (inactive) | -0.103 (inactive) | 0.296 (inactive) | -0.203 | 1.32 (inactive) | 0.574 (inactive) | -0.523 |
